# Data as given in PMC4336329 (PLoS ONE, 2015).
# Hit rate of the full screen: of about 310,000 compounds, about 14,000 (4.5%) showed an effect of 50% or more. Effects have a minus sign here. For the sample, strong results were picked, then their nearest neighbours and some compounds at random.
# Target: human ether-à-go-go-related gene (hERG) potassium channel (human, UniProt Q12809)
# Test: primary screen, population patch clamp on CHO cells stably expressing hERG; higher = less effect of the substance
# 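Further: peak tail current of the secondary pulse compared with the same well before compound.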
# human ether-à-go-go-related gene (hERG) potassium channel, sequence (Q12809 whole entry, looked up): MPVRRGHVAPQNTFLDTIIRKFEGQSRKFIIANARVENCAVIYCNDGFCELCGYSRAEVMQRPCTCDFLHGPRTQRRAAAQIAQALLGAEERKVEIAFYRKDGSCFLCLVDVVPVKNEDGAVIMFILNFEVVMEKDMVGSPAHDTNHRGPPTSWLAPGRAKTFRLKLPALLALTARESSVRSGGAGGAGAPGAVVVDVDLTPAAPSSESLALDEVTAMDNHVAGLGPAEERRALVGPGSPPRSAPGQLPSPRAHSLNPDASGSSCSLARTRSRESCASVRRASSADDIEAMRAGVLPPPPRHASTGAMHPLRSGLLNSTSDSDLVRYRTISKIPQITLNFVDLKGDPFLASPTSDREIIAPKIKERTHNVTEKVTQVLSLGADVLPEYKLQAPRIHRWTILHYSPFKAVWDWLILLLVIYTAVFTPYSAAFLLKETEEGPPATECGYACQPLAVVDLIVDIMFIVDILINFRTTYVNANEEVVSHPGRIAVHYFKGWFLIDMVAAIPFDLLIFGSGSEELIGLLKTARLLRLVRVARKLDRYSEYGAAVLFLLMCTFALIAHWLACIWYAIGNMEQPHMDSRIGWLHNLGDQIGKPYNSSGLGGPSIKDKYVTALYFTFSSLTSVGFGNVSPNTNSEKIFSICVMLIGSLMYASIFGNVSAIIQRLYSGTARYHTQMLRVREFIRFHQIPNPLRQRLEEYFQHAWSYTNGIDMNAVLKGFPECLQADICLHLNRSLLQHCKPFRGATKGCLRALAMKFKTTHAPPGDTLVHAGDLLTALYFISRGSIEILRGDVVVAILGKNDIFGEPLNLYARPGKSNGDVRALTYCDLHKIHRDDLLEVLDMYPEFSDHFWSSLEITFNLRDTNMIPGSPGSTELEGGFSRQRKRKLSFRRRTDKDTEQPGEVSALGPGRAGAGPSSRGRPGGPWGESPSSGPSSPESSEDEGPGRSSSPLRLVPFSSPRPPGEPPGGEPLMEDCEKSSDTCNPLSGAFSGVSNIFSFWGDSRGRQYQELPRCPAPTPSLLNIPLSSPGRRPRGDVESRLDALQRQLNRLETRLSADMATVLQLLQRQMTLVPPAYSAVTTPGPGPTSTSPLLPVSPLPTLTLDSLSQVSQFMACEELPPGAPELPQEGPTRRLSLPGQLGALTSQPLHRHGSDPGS
row,SMILES,"hERG current change (%, negative = inhibition) at 10uM"
1,O=c1c2c3c(sc2n(CCN2CCCC2)c(=O)n1Cc1ccco1)CCCCC3,-68.6%
2,CCS(=O)(=O)c1ncc(Cl)c(C(=O)Nc2ccc(S(=O)(=O)N3CCC(C)CC3)cc2)n1,14.9%
3,O=C(NNC(=O)C1CCC1)c1cccc(Cl)c1,-5.52%
4,C#CCOCCOCCOCCNc1nc(N2CCN(C(=O)[C@H](Cc3ccc(O)cc3)n3cc([C@@H](N)C(C)CC)nn3)CC2)nc(N2CCN(C(=O)[C@H](CCCCN)n3cc([C@@H](N)CC(C)C)nn3)CC2)n1.Cl (some centres unmarked),6.05%
5,Cn1cnnc1SCC(=O)NC1CCCN(Cc2ccc(Cl)cc2)C1 (centres unmarked),-0.412%
6,c1ccc(-c2cnc(-c3ccccn3)nn2)cc1,18.6%
7,CCOC(=O)C1CCN(C(=O)COC(=O)c2ccccc2C(=O)c2ccc(Cl)cc2)CC1,-50.4%
8,CCN1CCN(C(c2ccc(F)cc2)c2nnnn2Cc2ccc3c(c2)OCO3)CC1.Cl (centres unmarked),-44%
9,COc1ccc(C(=O)N(C)c2ccccc2C(=O)NCCc2ccccc2)cc1,-20.2%
10,CCN(C(=O)CSc1nc2ccccc2c(=O)n1Cc1ccc(C)cc1)C1CCS(=O)(=O)C1 (centres unmarked),-71%
11,CSc1ccccc1NC(=O)CN1CCN(S(=O)(=O)c2ccccc2[N+](=O)[O-])CC1,-52.2%
12,O=C(CSc1nncs1)Nc1cc(-c2ccccc2)nn1-c1ccccc1,-39.1%
13,O=c1cc(-c2ccccc2)cc(-c2ccccc2)n1CCCO,-31.9%
14,CCCCN(C1CCS(=O)(=O)C1)S(=O)(=O)c1cccs1 (centres unmarked),-7.11%
15,COc1ccccc1C(=O)NCCC(=O)NCC(c1ccco1)N1CCCC1 (centres unmarked),13.7%
16,CCOC(=O)C1(CCOc2ccccc2)CCN(Cc2cc(OC)c3c(c2)OCO3)CC1,-72.1%
17,COc1ccc(-c2nn(CCC#N)cc2C(=O)Nc2ccccc2)cc1OC,-6.03%
18,NC(=S)Nc1ccc(C(F)(F)F)cc1Cl,0.127%
19,CCCN(CCC)CCCNC(=O)c1cn(C)c2ccc(S(=O)(=O)N(C)C3CCCCC3)cc2c1=O,-73.7%
20,COCCn1c(SCC(=O)N2CCC(C)CC2)nc2ccccc2c1=O,-62.8%
21,Cn1nccc1C(=O)Nc1ccc(OC(=O)c2ccnn2C)cc1,-6.68%

row,SMILES,"hERG current change (%, negative = inhibition) at 10uM"
1,CC(=O)NC(=S)Nc1cc(C(=O)O)ccc1Cl,-64.9%
2,CC(=O)Nc1ccc(NC(=O)C2CCN(C(=O)c3ccc([N+](=O)[O-])cc3)CC2)cc1,-0.926%
3,CC(C)C(=O)NS(=O)(=O)c1ccc(N)cc1,8.54%
4,O=C(c1ccc(Cn2c(=O)[nH]c3ccccc3c2=O)cc1)N1CCN(c2ccc(F)cc2)CC1,-15.5%
5,COCCn1c(SCC(=O)N2CCCCC2)nc2cccnc21,-1.5%
6,Cc1ccc(S(=O)(=O)N(C)/N=C/C=C/c2ccccc2)cc1,0.391%
7,Cc1ccc(-c2cc(C(=O)N3CCCc4ccccc43)no2)cc1,-75.6%
8,O=C(Nc1ccccc1O)c1cccc(S(=O)(=O)N2CCOCC2)c1,17.7%
9,CC1(C)Cc2c(cnn2-c2ccc(F)cc2)C(NC(=O)CCC(F)(F)F)C1 (centres unmarked),-42.8%
10,COc1ccc(/C=N/NC(=O)C(=O)N2CCN(c3ccccc3OC)CC2)cc1,-27.6%
11,Cc1cn2c(=O)c(C(=O)N3CCN(c4ccccc4F)CC3)cnc2s1,-6.27%
12,COc1ccc2cc(-c3[nH]ncc3CN3C[C@@H]4CCC[C@H]3C4)ccc2c1,-58.7%
13,CCOC(=O)C1CCN(C(=O)CSc2cc(=O)n(CC)c3ccccc23)CC1,-29.4%
14,Cc1ccc2c(c1)c1c(n2CCc2ccc(C)nc2)CCN(C)C1,-15.8%
15,Cl.O=C(NCCCn1ccnc1)c1ccc(S(=O)(=O)N2CCOCC2)cc1,8.09%
16,O=C(NCC(c1ccco1)N1CCCC1)c1ccccc1F (centres unmarked),3.76%
17,CCc1ccc(Nc2n[n+](-c3ccccc3)c(-c3ccc(N(CC)CC)cc3)s2)cc1.[Cl-],-36%
18,CCOC(=O)c1c([N+](=O)[O-])c(C)[nH]c(=O)c1C#N,21.1%
19,Fc1ccc(-c2n[nH]c(=S)n2Cc2ccccc2)cc1,7.48%
20,Cc1cccc(C)c1OCCCCN1CCCCC1.O=C(O)C(=O)O,-11.8%
